# Test results published in PubChem BioAssay (NCATS).
# Results filed as inconclusive are left out. A call without a number means that no potency is given here. Activity calls are given as the source filed them. The call rests on the fitted dose curve. Numbered stars: 1 amine (or outer) side, 2 acyl side, 3 side chain; on linkers, the order of the positions; unused ones are H or OH. Bridge positions count the residues as written; N and C are the ends. Square brackets hold non-standard residues; d marks the D form. Peptide text beside a SMILES is read from it. * marks the point of attachment. X6 = NC1=N[C@@H](O)C[C@H]([C@H](N[*:1])C(=O)[*:2])N1; ΔAla(Z-3-ureido) = NC(=O)N/C=C(\N)C(=O)O; Octanoyl(6-Me) = CCC(C)CCCCC(=O)*; β3hOrn = NCCC[C@H](N)CC(=O)*; Dab = NCC[CH](N)C(=O)O; Dap = NC[C@H](N)C(=O)O
# Assay: Primary qHTS for Huh7 cytotoxicity: counterscreen for inhibitors of MERS-S pseudotyped particle cell entry (AID 1479147)
# Conditions: cell viability read-out; series mostly up to 57.1 µM
Compound,Potency,outcome,"activity change, negative = cytotoxicity"
CNC[C@@H]1CC[C@@H](N)[C@@H](O[C@H]2[C@H](O)[C@@H](O[C@H]3OC[C@](C)(O)[C@H](NC)[C@H]3O)[C@H](N)C[C@@H]2N)O1,inactive,–,–
CO[C@H]1C[C@@H]2CC[C@@H](C)[C@@](O)(O2)C(=O)C(=O)N2CCCC[C@H]2C(=O)O[C@H]([C@H](C)C[C@@H]2CC[C@@H](OC(=O)C(C)(CO)CO)[C@H](OC)C2)CC(=O)[C@H](C)/C=C(\C)[C@@H](O)[C@@H](OC)C(=O)[C@H](C)C[C@H](C)/C=C/C=C/C=C/1C,inactive,–,–
CC(=O)OC1CCC2(C)C(=CCC3C2CCC2(C)C(c4cccnc4)=CCC32)C1 (stereo not given),inactive,–,–
CC(C)(C)NCC(O)COc1ccccc1C#N (stereo not given),inactive,–,–
CCOc1ccc(Cc2cc([C@@H]3O[C@H](CO)[C@@H](O)[C@H](O)[C@H]3O)ccc2Cl)cc1,inactive,–,–
CO/N=C(\C(=O)N[C@@H]1C(=O)N2C(C(=O)O)=C(CSc3cnns3)CS[C@H]12)c1csc(N)n1,inactive,–,–
O=P(O)(O)OP(=O)(O)O,inactive,–,–
CC1(C)S[C@@H]2[C@@H](N3C(=O)[C@@H](c4ccccc4)NC3(C)C)C(=O)N2[C@H]1C(=O)O,inactive,–,–
CNCC(O)c1ccc(OC(=O)C(C)(C)C)c(OC(=O)C(C)(C)C)c1 (stereo not given),inactive,–,–
CCCCC(=O)O,inactive,–,–
NCCC[C@H](N)CC(=O)N[C@H]1CNC(=O)[C@H]([C@H]2C[C@H](O)N=C(N)N2)NC(=O)/C(=C/NC(N)=O)NC(=O)[C@H](CO)NC(=O)[C@H](CO)NC1=O (β3hOrn-[Dap]SS[ΔAla(Z-3-ureido)][X6]; lactam 1-C),inactive,–,–
CS(=O)(=O)n1cc2c(n1)CN([C@H]1CO[C@H](c3cc(F)ccc3F)[C@@H](N)C1)C2,inactive,–,–
CO/N=C(\C(=O)N[C@@H]1C(=O)N2C(C(=O)O)=C(Cn3ccc(=N)n3CCO)CS[C@H]12)c1csc(N)n1,inactive,–,–
CN[C@H]1C(=O)N[C@@H]2Cc3ccc(cc3)Oc3cc4cc(c3O[C@@H]3O[C@H](C(=O)O)[C@@H](O)[C@H](O)[C@H]3NC(=O)CCCCCCCCC(C)C)Oc3ccc(cc3Cl)[C@@H](O)[C@@H]3NC(=O)[C@H](NC(=O)[C@@H]4NC(=O)[C@@H](NC2=O)c2cc(cc(O)c2Cl)Oc2cc1ccc2O)c1ccc(O)c(c1)-c1c(O[C@H]2O[C@H](CO)[C@@H](O)[C@H](O)[C@@H]2O)cc(O)cc1[C@@H](C(=O)NCCCN(C)C)NC3=O,inactive,–,–
CNC(=O)OCc1cccc(COC(=O)NC)n1,inactive,–,–
CSCCNc1nc(SCCC(F)(F)F)nc2c1ncn2[C@@H]1O[C@H](COP(=O)(O)OP(=O)(O)C(Cl)(Cl)P(=O)(O)O)[C@@H](O)[C@H]1O,inactive,–,–
COC(=S)NCCn1c([N+](=O)[O-])cnc1C,inactive,–,–
O=C(O[C@H]1C[N+]2(CCCOc3ccccc3)CCC1CC2)C(O)(c1cccs1)c1cccs1,inactive,–,–
O=C1C(c2[nH]c3ccc(S(=O)(=O)O)cc3c2O)=Nc2ccc(S(=O)(=O)O)cc21,inactive,–,–
CO[C@H]1/C=C\O[C@@]2(C)Oc3c(C)c(O)c4c(O)c(c5c(nc6cc(C)ccn65)c4c3C2=O)NC(=O)/C(C)=C\C=C/[C@H](C)[C@H](O)[C@@H](C)[C@@H](O)[C@@H](C)[C@H](OC(C)=O)[C@@H]1C,inactive,–,–

Compound,Potency,outcome,"activity change, negative = cytotoxicity"
CN(C)/C(N)=N/C(=N)N,–,inactive [setting not given],–
C[C@@H]1C[C@H]2[C@@H]3CCC4=CC(=O)C=C[C@]4(C)[C@@]3(F)[C@@H](O)C[C@]2(C)[C@@]1(O)C(=O)COP(=O)(O)O,–,inactive [at 11.4 µM],–
CCCC(=O)O[C@]1(C(=O)COC(=O)CC)[C@@H](C)C[C@H]2[C@@H]3CCC4=CC(=O)C=C[C@]4(C)[C@@]3(F)[C@@H](O)C[C@@]21C,inactive,–,–
CC(CCc1ccc(O)cc1)NCC(O)c1ccc(O)cc1 (stereo not given),inactive,–,–
OC[C@H]1OC(O)C[C@@H](O)[C@@H]1O (stereo not given in full),inactive,–,–
CC1(C)S[C@@H]2[C@H](NC(=O)C(C(=O)Oc3ccc4c(c3)CCC4)c3ccccc3)C(=O)N2[C@H]1C(=O)O (stereo not given in full),inactive,–,–
C[C@H](CCC(=O)O)[C@H]1CC[C@H]2[C@@H]3[C@H](O)C[C@@H]4C[C@H](O)CC[C@]4(C)[C@H]3C[C@H](O)[C@]12C,inactive,–,–
NC[C@@H]1O[C@H](O[C@H]2[C@@H](O)[C@H](O[C@@H]3[C@@H](O)[C@H](N)C[C@H](N)[C@H]3O[C@H]3O[C@H](CO)[C@@H](O)[C@H](O)[C@H]3N)O[C@@H]2CO)[C@H](N)[C@@H](O)[C@@H]1O,–,inactive [at 0.573 µM],–
O=C(Cc1cccs1)NC1C(=O)N2C(C(=O)[O-])=C(C[n+]3ccccc3)CSC12 (stereo not given),inactive,–,–
COC(=O)N[C@H](C(=O)N1CCC[C@H]1C(=O)Nc1ccc([C@@H]2CC[C@@H](c3ccc(NC(=O)[C@@H]4CCCN4C(=O)[C@@H](NC(=O)OC)C(C)C)cc3)N2c2ccc(C(C)(C)C)cc2)cc1)C(C)C,inactive,–,–
CC(C)(C)C(=O)OCC(=O)[C@H]1CC[C@H]2[C@@H]3CCC4=CC(=O)CC[C@]4(C)[C@H]3CC[C@]12C,inactive,–,–
NC(=O)OCC(O)COc1ccc(Cl)cc1 (stereo not given),inactive,–,–
CC(C=CC1=C(C)CCCC1(C)C)=CC=CC(C)=CC(=O)Oc1c(C)c(C)c2c(c1C)CC[C@@](C)(CCC[C@H](C)CCC[C@H](C)CCCC(C)C)O2,–,–,-9.73% [at 5.34 µM] (inactive)
CCC(C)CCCCC(=O)NC(CCN)C(=O)NC(C(=O)NC(CCN)C(=O)NC1CCNC(=O)C(C(C)O)NC(=O)C(CCN)NC(=O)C(CCN)NC(=O)C(CC(C)C)NC(=O)C(Cc2ccccc2)NC(=O)C(CCN)NC1=O)C(C)O (stereo not given) ({Octanoyl(6-Me)}-[Dab]T[Dab][Dab][Dab]FL[Dab][Dab]T; lactam 4-C; configuration not given here),inactive,–,–
O=C[C@H](O)[C@@H](O)[C@H](O)[C@H](O)CO,inactive,–,–
CCCCCCCCCCCCCCCCOc1nc2ccc(C)cc2c(=O)o1,inactive,–,–
CCCC(=O)O[C@]1(C(=O)COC(C)=O)CC[C@H]2C3C[C@H](F)C4=CC(=O)C=C[C@]4(C)[C@@]3(F)[C@@H](O)C[C@@]21C (stereo not given in full),inactive,–,–
COC(=O)CCC(=O)CN,inactive,–,–
CCCCCCCCCCCC(=O)OCN1C(=O)CCc2ccc(OCCCCN3CCN(c4cccc(Cl)c4Cl)CC3)cc21,inactive,–,–
CC(O)C(CO)NC(=O)C1CSSCC(NC(=O)C(N)Cc2ccccc2)C(=O)NC(Cc2ccccc2)C(=O)NC(Cc2c[nH]c3ccccc23)C(=O)NC(CCCCN)C(=O)NC(C(C)O)C(=O)N1 (stereo not given),inactive,–,–
